Screens (PubChem)
Most compounds without a hit are left out; they make up all but 6% or so of the library.
Tau FP inhib: tau fibrillization inhibition (FP); P10636; K18 P301L tau heparin fibrillization, Alexa594 FP, 6 h; Potency, µM (series often up to 57.7 µM), without a hit: at the highest dose activity, negative = inhibition, usual class: inhibitors; 280,000 tested, 0.39% active; note: nearly all actives have a fitted effect of over 55% in size
Target sequence (P10636 561-689 P618L limits assumed): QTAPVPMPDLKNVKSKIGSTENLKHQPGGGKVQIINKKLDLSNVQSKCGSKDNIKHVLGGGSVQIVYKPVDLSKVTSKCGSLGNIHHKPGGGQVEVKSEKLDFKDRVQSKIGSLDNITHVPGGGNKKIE
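Human tau K18 […] P301L fragment, 15 uM unlabeled plus 0.24 uM Alexa 594-labeled tau (final), with compound and 20 uM heparin in 100 mM sodium acetate pH 7; 6 hr at 37 C, then Alexa 594 FP read.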
VDR inh: vitamin D3 receptor (human) inhibition. P11473. VDR-SRC2-3 peptide fluorescence polarization, 2 h. Potency, µM, for inactives: max response, negative = inhibition, usual class: inhibitors. 400,000 tested, 0.93% active. AID 504847
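Inhibition of the VDR/SRC2-3 peptide interaction is quantified by fluorescence polarization. Compounds (23 nl, pintool) incubate with the reagents for 2 hours at ambient room temperature.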
Tau fluor cs: counter-screen for tau fibril formation inhibitors | tau K18 P301L Alexa594 fluorescence, heparin fibrillization | Potency, µM (highest dose often 57.7 µM), for inactives: top-dose activity change, negative = decrease | 280,000 tested, 0.93% active; note: nearly all actives have a fitted effect of over 55% in size
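Human K18 P301L tau (15 uM unlabeled plus 0.24 uM Alexa 594-labeled, final) in 100 mM sodium acetate pH 7 was mixed with compound and 20 uM heparin and incubated 6 hr at 37 C.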
Sfp PPTase inh: blocks B. subtilis Sfp PPTase activity; 310,000 tested, 3.5% active; Potency, µM, for inactives: largest response in the series, negative = inhibition, actives largely listed as inhibitors; Biochemical Sfp PPTase activity, qHTS;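 note: the enzyme is Sfp with the accession as filed and its product quenches rhodamine fluorescence; 0% = enzyme reaction without inhibitor and -100% = no enzyme wells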
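With Hepes-Na pH 7.6 buffer containing 10 mM MgCl2, Sfp (15 nM) modified BHQ-2-YbbR (12.5 uM) using rhodamine-CoA (5 uM). Two reads 30 minutes apart at 525/598 nm yielded each well's rate.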
PLK1 PBD block: PLK1 (human) polo-box domain binding inhibition; Plk1 PBD binding of FITC phosphopeptide, fluorescence polarization; Potency, µM, without a hit: max response, negative = inhibition, hits mostly inhibitors; 360,000 tested, 2.8% active; P53350; note: series mostly up to about 57 µM; nearly all actives have a fitted effect of over 65% in size
Target sequence (P53350 whole entry, looked up, the tested form may be a part): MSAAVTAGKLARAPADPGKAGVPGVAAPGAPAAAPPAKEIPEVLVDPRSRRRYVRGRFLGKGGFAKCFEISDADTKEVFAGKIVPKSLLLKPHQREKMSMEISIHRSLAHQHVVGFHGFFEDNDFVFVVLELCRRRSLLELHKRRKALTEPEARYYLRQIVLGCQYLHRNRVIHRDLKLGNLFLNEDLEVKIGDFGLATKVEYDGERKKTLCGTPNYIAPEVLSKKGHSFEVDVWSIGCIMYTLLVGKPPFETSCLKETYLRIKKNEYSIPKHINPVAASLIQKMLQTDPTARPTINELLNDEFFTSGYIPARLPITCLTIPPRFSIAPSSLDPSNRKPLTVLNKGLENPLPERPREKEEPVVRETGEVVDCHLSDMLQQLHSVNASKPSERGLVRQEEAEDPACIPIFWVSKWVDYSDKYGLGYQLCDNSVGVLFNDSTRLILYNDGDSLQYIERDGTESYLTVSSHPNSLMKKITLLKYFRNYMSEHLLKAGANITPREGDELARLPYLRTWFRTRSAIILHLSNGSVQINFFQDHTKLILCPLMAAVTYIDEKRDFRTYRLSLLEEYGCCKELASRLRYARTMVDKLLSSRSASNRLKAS
Tau fibril ThT: tau fibrillization inhibition (ThT binding); P10636; Potency, µM (doses to about 57.4 µM), for inactives: top-dose activity, negative = inhibition, usual class: inhibitors; recombinant tau K18 P301L (four-repeat tau fragment), heparin-induced fibrillization, ThT fluorescence; 270,000 tested, 2.1% active; AID 1460; note: nearly all actives have a fitted effect of over 55% in size
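K18 P301L tau (15 uM + 0.24 uM Alexa 594-tagged), heparin 20 uM, NaOAc pH 7, 6 h 37 C; ThT 30 uM, 1 h RT, ex 450/em 510 nm.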
Starred values were filed as active, the others as inactive; [ ] = another dose, or the depositor's remark. Calls come from the whole dose curve; as a rule, active = well fitted curve in the direction sought with a large enough effect; inconclusive = small, poorly fitted or top-dose-only effect, or another doubt; inactive = no such curve, though single readings can be large; an effect the other way counts as inactive or inconclusive. Unless noted, % is set by controls: 0 for no effect and ±100 for the full control effect; potency is the fitted concentration of half-maximal effect.

Results for COC(=O)CC(=O)CSc1nc2c(cc1C#N)CCCCC2 ?
Tau FP inhib: 2.6%; VDR inh: 16.9%; Tau fluor cs: -14.8%; Sfp PPTase inh: -3.0%; PLK1 PBD block: -8.8%; Tau fibril ThT: inconclusive

Results for CCOC(=O)C(C#N)=C1CCC=C(C)C1 ?
PLK1 PBD block: 6.5%

Results for COc1ccc(/C=C(\C#N)C(=O)C(C)(C)n2cncn2)cc1 ?
Tau FP inhib: inconclusive; VDR inh: 5.2%; Tau fluor cs: -13.2%; Sfp PPTase inh: -6.1%; PLK1 PBD block: 13.4µM*; Tau fibril ThT: -3.9%

Results for C/C(=N\NC(=O)c1ccc([N+](=O)[O-])cc1)c1cc2ccccc2oc1=O ?
Tau FP inhib: 10.2%; VDR inh: -24.5%; Tau fluor cs: -21.7%; Sfp PPTase inh: 13.4%; PLK1 PBD block: 29.9µM*; Tau fibril ThT: inconclusive

How did O=C(O)/C=C\C(=O)Nc1ccc(N2CCN(c3ccc(Cl)cc3)CC2)cc1 do in these assays?
Tau FP inhib: inconclusive; VDR inh: inconclusive; Tau fluor cs: inconclusive; Sfp PPTase inh: -15.5%; PLK1 PBD block: -5.3%; Tau fibril ThT: 3.55µM*

How did O=C(Nc1nc(-c2cccs2)cs1)c1cc2ccccc2oc1=O do in these assays?
Tau FP inhib: 2.0%; Tau fluor cs: -7.7%; Sfp PPTase inh: 6.1%; Tau fibril ThT: inconclusive

How did O=C(Cl)CCCCCCCC(=O)Cl do in these assays?
VDR inh: -1.4%; Sfp PPTase inh: -2.9%

How did COc1ccc(OC)c(-n2c(CN3CCC(C(N)=O)CC3)nc3ccccc3c2=O)c1 do in these assays?
Tau FP inhib: -0.9%; VDR inh: -10.5%; Tau fluor cs: 7.7%; Sfp PPTase inh: 35.5µM*; PLK1 PBD block: -6.2%; Tau fibril ThT: 11.6%

How did COc1ccc(C2Nc3ccccc3NC3=C2C(=O)CC(C)(C)C3)cc1O (stereo not drawn) do in these assays?
VDR inh: inconclusive; Sfp PPTase inh: 15.8%; PLK1 PBD block: 3.77µM*

What do the screens show for `COc1ccc(-c2nc(-c3cccs3)c(-c3cccs3)[nH]2)cc1OC`?
Tau FP inhib: 9.9%; VDR inh: -5.6%; Tau fluor cs: 10µM*[quencher]; Sfp PPTase inh: 16.7%; PLK1 PBD block: -0.2%; Tau fibril ThT: inconclusive

How did O=C(/C=C/c1ccc(-c2ccccc2[N+](=O)[O-])o1)c1ccc(F)cc1 do in these assays?
Tau FP inhib: -2.5%; VDR inh: -22.9%; Tau fluor cs: -20.4%; Sfp PPTase inh: 5.1%; PLK1 PBD block: -2.5%; Tau fibril ThT: inconclusive

How did CS(=O)(=O)N(CC(=O)Nc1ccc(S(=O)(=O)N2CCCC2)cc1)c1ccccc1 do in these assays?
Tau FP inhib: 3.0%; VDR inh: -1.3%; Tau fluor cs: -1.1%; Sfp PPTase inh: 14.8%; PLK1 PBD block: -1.3%; Tau fibril ThT: 4.0%

What do the screens show for `CCC(CO)Nc1ncnc2c1cnn2-c1ccc(C)cc1` (stereo not drawn)?
Tau FP inhib: -13.6%; VDR inh: 0.4%; Tau fluor cs: -0.6%; Tau fibril ThT: -1.4%

What do the screens show for `Cc1cc(O)ccc1N=Cc1c(C(F)(F)F)[nH][nH]c1=O`?
Tau FP inhib: 31.6µM*; VDR inh: -0.6%; Tau fluor cs: inconclusive; Sfp PPTase inh: inconclusive; PLK1 PBD block: -22.4%; Tau fibril ThT: 25.1µM*

How did CCCNC(=O)Cn1c(=O)/c(=C/c2ccc(-c3ccc([N+](=O)[O-])cc3)o2)s/c1=C\C(=O)C(C)(C)C do in these assays?
VDR inh: 16.7%; PLK1 PBD block: 40.9%

How did O=C1CCCN2N=C(SCC(=O)Nc3ccc(OC(F)(F)F)cc3)SC2=N1 do in these assays?
VDR inh: -4.3%; Sfp PPTase inh: 14.0%; PLK1 PBD block: -4.9%

What do the screens show for `CCN(CC)c1ccc(/C=N/NC(=O)c2ccoc2C)cc1`?
Tau FP inhib: -2.7%; VDR inh: 6.5%; Tau fluor cs: inconclusive; Sfp PPTase inh: 5.9%; PLK1 PBD block: 4.5%; Tau fibril ThT: 10µM*

What do the screens show for `O=C(CCN1C(=O)/C(=C\C=C\c2ccccc2)SC1=S)Nc1ccccc1C(=O)O`?
VDR inh: inconclusive; Sfp PPTase inh: 21.3%; PLK1 PBD block: 29.9µM*

How did Cc1c(C(=O)Nc2ccccc2)cn2c(nc3ccccc32)c1C#N do in these assays?
Tau FP inhib: -16.1%; VDR inh: -22.9%; Tau fluor cs: -0.4%; Sfp PPTase inh: 0.7%; PLK1 PBD block: -3.7%; Tau fibril ThT: -0.9%

What do the screens show for `COc1ccc2oc(=O)cc(-c3cc4cccc(OC)c4o3)c2c1`?
VDR inh: -9.8%; Sfp PPTase inh: -0.9%; PLK1 PBD block: -11.0%

Results for COc1cc(OC)c2cc(C(=O)N[C@@H](Cc3ccccc3)C(=O)O)n(C)c2c1 ?
VDR inh: -1.0%; Sfp PPTase inh: 0.0%; PLK1 PBD block: -9.4%

What do the screens show for `O=C(CN1CCN(c2ccc(F)cc2)CC1)Nc1nccs1`?
VDR inh: -6.3%; Sfp PPTase inh: 0.3%; PLK1 PBD block: 23.8µM*

Results for CN(C)c1ccc(/C=N/NC(=O)c2ccc(NC(=O)c3ccccc3)cc2)cc1 ?
Tau FP inhib: 3.4%; VDR inh: -1.5%; Tau fluor cs: inconclusive; Sfp PPTase inh: -3.3%; PLK1 PBD block: -7.0%; Tau fibril ThT: 1.58µM*

Results for CN(C)c1cc2c3ccccc3n(C)c2cc1N ?
VDR inh: -9.0%; PLK1 PBD block: -19.0%

Results for Cc1cc(NC(=O)CSCC(=O)N2CCN(c3ccccc3)CC2)no1 ?
VDR inh: -14.1%; PLK1 PBD block: -3.1%

What do the screens show for `COc1ccc(-c2ccc([C@H]3[C@@H]4C=CCC[C@@]4(C)C(=O)N3Cc3ccccc3)c(F)c2)cc1`?
Tau FP inhib: -6.5%; VDR inh: -12.5%; Tau fluor cs: 1.9%; Sfp PPTase inh: 31.6µM*; PLK1 PBD block: -5.0%; Tau fibril ThT: -11.2%

How did O=C(O)C1Nc2c(O)cc(Cl)c([N+](=O)[O-])c2C2C=CCC12 (stereo not drawn) do in these assays?
Tau FP inhib: 14.1µM*; VDR inh: -20.5%; Tau fluor cs: 7.08µM*[quencher]; Sfp PPTase inh: 56.2µM*; PLK1 PBD block: 2.99µM*; Tau fibril ThT: 7.94µM*

What do the screens show for `O=C(CCC(=O)N1CCN(c2cccc(Cl)c2)CC1)N1CCN(c2ccccc2)CC1`?
VDR inh: -17.8%; Sfp PPTase inh: 11.8%; PLK1 PBD block: -9.7%

How did CCOC(=O)C1=C(c2ccccc2)Nc2ncnn2C1c1ccc(C(=O)O)cc1 (stereo not drawn) do in these assays?
Tau FP inhib: -3.4%; VDR inh: 6.3%; Tau fluor cs: -10.6%; Sfp PPTase inh: 9.7%; PLK1 PBD block: -5.1%; Tau fibril ThT: -7.5%
